# The list is not random: actives were taken first. Their share in the collection is about 4.1%.
# hcDAF12 agonist = activates DAF-12 receptor from parasite H. contortus; HEK293 hcDAF-12 lit1-tk-luc reporter, luminescence; 0% DMSO, 100% Δ7-dafachronic acid; activation, % at 6.8 µM; 370,000 compounds, 1.4% hits; AID 652067;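 active = activation above the mean of all tested compounds plus 3 SD, cut at about 5.5% in these data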;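 also: 100% = response to 3 µM Δ7-dafachronic acid high control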
# ssDAF-12 act = activators of S. stercoralis DAF-12 nuclear receptor | HEK293 ssDAF-12/GRIP1 lit1-tk-luc reporter, luminescence; % of 3 µM dafachronic acid response | activation, % at 6.8 µM | 370,000 compounds, 1% hits;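 active = activation above the mean over all tested compounds plus 3 SD, cut at about 0.9% in these data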;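 also: 0% = DMSO-only wells and 100% = 3 µM delta7-dafachronic acid wells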
# DAX1 inh-1 = inhibitors of DAX1 repression of SF-1 activated StAR promoter; AID 652010; 370,000 compounds, 1.1% hits; inhibition, % at 6.8 µM; HEK293T StAR-luciferase reporter, SF-1/DAX-1 repression relief;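 active = inhibition above the mean over all tested compounds plus 3 SD, cut at about 3.6% in these data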;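 also: 0% = DAX-1 cells with DMSO and 100% = cells lacking DAX-1 with DMSO; higher inhibition means more luminescence from relief of DAX-1 repression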
# DAX1 inh-2 = inhibits human nuclear receptor DAX1 | inhibition, % at 6.75 µM | 340,000 compounds, 0.99% hits | AID 504766 | HEK293 Gal4-DAX1 luciferase reporter, luminescence;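 active = inhibition above the mean over all tested compounds plus 3 SD, cut at about 4.2% in these data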;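 also: 0% = DAX1-transfected cells with DMSO and 100% = empty-vector control cells with DMSO; inhibition shows as a rise in luminescence from relieved DAX1 repression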
# Target sequence (P51843 207-470 limits assumed): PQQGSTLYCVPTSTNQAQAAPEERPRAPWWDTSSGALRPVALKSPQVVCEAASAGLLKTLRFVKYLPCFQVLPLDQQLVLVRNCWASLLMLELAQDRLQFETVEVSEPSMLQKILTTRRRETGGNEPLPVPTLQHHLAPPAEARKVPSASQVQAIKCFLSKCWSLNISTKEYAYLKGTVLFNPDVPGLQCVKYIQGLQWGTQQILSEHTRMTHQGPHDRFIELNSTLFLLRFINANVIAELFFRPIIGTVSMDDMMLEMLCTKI
# PolyA inhibitor = blocks polyadenylation in yeast reporter cells; activity score, % at 12 µM; S. cerevisiae SKY197-pL101 polyadenylation reporter, beta-gal luminescence; efflux-impaired pdr1/pdr3 knockout yeast; score 100 = 6 SD above DMSO; AID 1875; 300,000 compounds, 0.02% hits;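 active = lowest replicate activity score at least 50, where 100 means six control SD above control mean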;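 also: yeast exposed to compound for 9 h at 30 °C; higher score means more reporter readthrough which indicates perturbed polyadenylation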
# hgDAF-12 ag = hgDAF-12 agonism, primary luciferase screen; HEK293 GAL4-hgDAF12 UAS-luciferase reporter, agonist luminescence; normalized to butyrate control; activation, % at 6.8 µM; 370,000 compounds, 1.8% hits; AID 687014;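 active = activation above a cutoff set at the mean of all screened compounds plus 3 SD, cut at about 10% in these data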;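 also: 0% = DMSO wells and 100% = sodium butyrate wells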
# * = called active by the depositor; · = no result shown.
SMILES,hcDAF12 agonist,ssDAF-12 act,DAX1 inh-1,DAX1 inh-2,PolyA inhibitor,hgDAF-12 ag
COc1ccccc1C(=O)Nc1sc2c(c1C(N)=O)CCCC2,3,0.9*,0,1,-17,3
NS(=O)(=O)c1ccc(Nc2nc3ccccc3nc2NS(=O)(=O)c2cccc([N+](=O)[O-])c2)cc1,-1,-1,0,5.0*,7,1
Cc1ccc(CNc2ccc3c(c2)ncn3C)cc1,3,0,2,1,10,6
CCOc1cccc(C(=O)Nc2ccc3c(c2)OCCO3)c1,6,0.9*,3,-1,22,8
COc1ccccc1CC(=O)NC1CCCc2ccccc21 (stereo not drawn),-1,-1,0,1,10,1
C[C@H](CO)N1C[C@H](C)[C@@H](CN(C)C(=O)Nc2cccc(Oc3ccccn3)c2)OCc2cn(nn2)CCCC1=O,-1,-1,2,·,·,1
Cc1ccc(S(=O)(=O)NC(=O)C2(C)CCN2C(=O)c2ccccc2CCc2ccccc2)nc1 (stereo not drawn),2,-1,0,·,·,2
Cc1ccc2nc(SCC(=O)Nc3cc([N+](=O)[O-])ccc3F)[nH]c2c1,6.1*,-1,0,2,-2,1
O=C(NS(=O)(=O)Nc1ccccn1)c1c[nH]c2ccccc12,6,1.0*,0,1,10,3
COc1cc2c(c(OC)c1OC)-c1ccc(SC)c(=O)cc1C(NC(=O)c1ccccc1)CC2 (stereo not drawn),-2,0,3.7*,-1,·,-1
COCC(C)n1c(COc2ccccc2F)nnc1SCC(=O)c1c(N)n(C)c(=O)n(C)c1=O (stereo not drawn),-1,-2,0,1,6,-2
CCCOc1ccc(-c2c(C(=O)N/N=C/c3ccccc3)nnn2-c2nonc2N)cc1,0,2.4*,0,3,-3,-1
Cc1onc(-c2ccccc2)c1C(=O)Nc1cccc(C#N)c1,2,-2,-2,2,17,11*
Cc1cc(C(=O)NC(Cc2c[nH]c3ccccc23)C(=O)O)c(C)o1 (stereo not drawn),2,0,0,1,-1,1
COc1ccc(Cn2ccc3ccc(-c4ccc5ccn(Cc6ccc(C#N)cc6)c5c4)cc32)cc1,2,-1,-1,·,·,4
CCCCCCSc1nsc(NC(=O)CC(C)C)n1,2,0,0,2,41,4
CN(C)CCn1c2c(c(SCC(=O)N3CCc4ccccc43)nc1=O)CCCC2,1,1,-1,-1,-10,-1
CCOC(=O)C1CCN(C(=O)c2ccc(C)o2)CC1,2,-1,0,2,·,1
CC1=Nc2cc([N+](=O)[O-])ccc2NC(C)(C)C1,2,-2,0,4.8*,19,12*
CC(NC(=O)C1CCC(CNc2c(N3CCCCC3)c(=O)c2=O)CC1)c1ccccc1 (stereo not drawn),0,-1,0,5.8*,-20,-1
Cc1occc1C(=O)Nc1cc(C(F)(F)F)ccc1Cl,1,-2,1,4.6*,9,2
CCCC(=O)Nc1nnc(SCC(=O)Nc2ccc3c(c2)OCCO3)s1,-2,1.5*,0,0,-8,-2
COc1ccc(C(=O)CSc2nnc(-c3cccnc3)n2-c2ccc(C)cc2)cc1,0,-2,-1,·,·,5
O=[N+]([O-])c1ccc(NN=Cc2ccccc2)nc1,4,0,2,2,·,9
CCCCN1C(=O)C(C#N)CC2=C1CC(C)(C)CC2=O (stereo not drawn),-1,-1,-1,-1,·,0
SMILES,hcDAF12 agonist,ssDAF-12 act,DAX1 inh-1,DAX1 inh-2,PolyA inhibitor,hgDAF-12 ag
C[C@]12C(=O)N(c3ccc(Br)cc3)C(=O)N1[C@H]1c3ccccc3OC[C@@H]1[C@H]2c1ccccc1,5.8*,-1,-1,0,·,2
O=C(NC1CCCC1)c1cc(-c2ccccc2O)on1,2,-1,2,3,-9,10
CC(=O)Nc1cccc(NC(=O)C(=O)c2cn(CC(=O)N3CCCC3)c3ccccc23)c1,6.0*,1.2*,2,0,·,5
CCOC(=O)c1cc(C(=O)Nc2ccc(C)c(F)c2)nn1C,5,-1,3,3,-3,11*
O=[N+]([O-])c1cc2c(c(CSc3ncccn3)c1)OCOC2,1,1,0,6.9*,-6,4
CCOc1cc(S(=O)(=O)n2cnc(C)c2)ccc1Cl,0,-1,-1,4.5*,9,-2
CCn1c(=N)n(CC(O)c2ccco2)c2ccccc21 (stereo not drawn),-1,-2,0,1,-7,-5
O=C(Nc1ccccc1O)c1ccc2c(c1)C(=O)N(N1C(=O)c3ccccc3C1=O)C2=O,5.9*,1.3*,1,0,6,2
COc1cc2c(cc1N)-c1ccc(N)cc1C2=O,1,-1,2,1,·,8
Nc1nc2n(n1)C(c1cccs1)CC(c1ccccc1)N2 (stereo not drawn),-2,-2,0,-1,-32,-1
O=c1n(Cc2ccccc2)c(O)c2n1Cc1ccccc1N=C2c1ccccc1,3,-1,0,·,·,2
Cc1cc(C)cc(NC(=O)c2ccc(CSc3nnc(C)s3)cc2)c1,0,-1,1,-1,-18,4
Cc1ccc(S(=O)(=O)Nc2c(C(=O)O)[nH]c3ccccc23)cc1C,5.8*,0,0,0,-10,2
Nc1cccc(N=[N+]([O-])c2cccc(N)c2)c1,0,0,1,0,·,11*
COCCSc1nnc(-c2cccnc2)n1Cc1ccccc1,0,-1,0,·,·,2
COc1cc2ccccc2cc1C(=O)Nc1ccc(N2CCN(C)CC2)cc1,3,0,2,0,-17,13*
COc1ccc(OCc2cc(C(=O)N(C)C3CCOC3)no2)c(Cl)c1 (stereo not drawn),-1,-1,-1,1,-12,-2
C[C@@H]1[C@@H](O)C[C@]2(C[C@@H](O)c3ccccc3O2)O[C@H]1c1ccccc1,-1,-1,1,·,·,5
COc1ccc(N=Nc2cc(OC)c(N)cc2OC)cc1,2,0,-1,-4,·,2
